This passage reports growth results from PubChem BioAssay (NCI).

This is part of a sample that, as a whole, favours compounds with a hit. Of some 83,000 tested, about 20% had one in any assay.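 Cell lines were cultured in 96-well plates, exposed to a single compound concentration, and assessed for percent growth 48 hours later.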 Values without a mark were called inactive. Activity calls are given as the source filed them. The calls were made as follows: active = growth percent below 10; inactive = the rest.

Holding throughout (experiment): NCI-60 one-dose screen, 48 h (100 = growth as untreated, 0 = no growth, -100 = all killed)
Details in all cases: 10 µM unless noted

The subject of test [1] is HCT-15 colon.
Test [2] has as its system HT29 colon.
Test [3] has as its system SNB-75 CNS.
Test [4] relates to SNB-19 CNS.
Test [5] concerns U251 CNS.
Test [6] has as its system PC-3 prostate.
Test [7] concerns SK-MEL-5 melanoma.
The test system of test [8] is UACC-62 melanoma.
Test [9] concerns LOX IMVI melanoma.
The test system of test [10] is SK-MEL-28 melanoma.
The subject of test [11] is SK-MEL-2 melanoma.
For test [12], the system named is SN12C renal.
In test [13] the test system is UO-31 renal.
The subject of test [14] is TK-10 renal.
Test [15] concerns ACHN renal.
The test system of test [16] is CAKI-1 renal.
The subject of test [17] is CCRF-CEM leukemia.
Test [18] deals with MOLT-4 leukemia.

In the case of `CCOC(=O)C(Cc1ccccc1)n1c(O)c(C=Nc2ccc(C(=O)OCCN(CC)CC)cc2)sc1=O` (configuration not stated), the growth in [1] is 89.4%; in test [2], 62.4%; in [3], 99.7%; in [4] it was 95.3%; in [5], 96.3%; in test [6], 72.8%. Further, the growth was 88.7% in [7]; 97.7% in test [8]; 93.7% in [9]; 93.1% in [10]; 90.7% in test [11]; 92.1% in [12]. The growth in [13] was 84.7%; in test [14], 112%; in [15] it was 104%; in test [16] it was 97.4%; in test [17], 68.2%; in test [18], 69.3%.

On to `CCN(C(=O)c1cc2ncccc2[nH]1)[C@H]1CCC[C@@H](NCc2cccc(F)c2)C1`, for which the growth was 100% in test [1]; 105% in [2]; 88% in test [3]; 98.7% in [4]; 107% in test [5]; 102% in test [6]. In addition, the growth in test [7] was 96.3%; in test [8] it was 98%; in [9], 94.8%; in [10], 103%; in [11], 105%; in [12] it was 95.3%. The growth in [13] is 74.3%; in [14], 92.6%; in [15] it was 102%; in [16] it was 101%; in [17], 128%; in test [18], 95.9%.

In the case of `CN1C(=O)[C@H]2c3c1cccc3[C@@]13NC(=O)O[C@H]1[C@H](CCC3(C)C)C2(C)C`, the growth in [1] was 93.6%; in [2] it was 100%; in test [3], 81.1%; in test [4], 90.7%; in [5] it was 103%; in test [6], 84.6%. The growth in [7] is 98.1%; in test [8] it was 85.4%; in [9] it was 100%; in test [10] it was 109%; in [11] it was 92.8%; in test [12], 93.3%. In addition, the growth in [13] is 84.6%; in [14], 87.2%; in [15] it was 94.2%; in test [16] it was 94.4%; in test [17], 94.5%; in test [18], 79.4%.

For `O=C1c2ccccc2C(=O)c2c1oc1oc3c(c(=O)c21)c(=O)n(-c1ccccc1)c1ccccc31`, the growth in test [1] was 66.6%; in test [2], 84.2%; in test [3], 31.8%; in [4], 27.9%; in test [5], 21.1%; in test [6], 34.2%. Further, the growth was 17.7% in test [7]; 13.2% in [8]; 43% in test [9]; 39.4% in test [10]; 23.1% in [11]; 97.7% in test [12]. The growth in test [13] was 49.2%; in test [14], 64.2%; in [15] it was 28.5%; in [16], 69.2%; in [17] it was 17.8%; in [18], 16.1%.

For the compound `COc1ccc(/C=C/c2nc(N3CCOCC3)c3nc(Cl)c(Cl)cc3n2)cc1OC`, the growth in [1] was 97.5%; in [2] it was 97.4%; in [3], 88.3%; in test [4], 102%; in test [5], 103%; in [6] it was 102%. The growth is 103% in [7]; 101% in [8]; 97.2% in test [9]; 109% in [10]; 99.1% in test [11]; 98.3% in test [12]. For the same compound, the growth is 108% in test [13]; 104% in test [14]; 100% in test [15]; 93.7% in test [16]; 99.3% in test [17]; 87.6% in test [18].

Take `CCn1cc(C(=O)O)c(=O)c2cc(F)c(N3CCN(S(=O)(=O)c4ccc(Cl)cc4Cl)CC3)cc21`: the growth in test [1] was 7.58% (active); in test [2], 1.87% (active); in test [3] it was 74.8%; in [4], 26.2%; in test [5] it was 12.1%; in [6] it was 1.6% (active). In addition, the growth in test [7] is -55% (active); in test [8], 16.1%; in test [9], -35.4% (active); in test [10], 107%; in test [11], -18.1% (active); in test [12] it was 10.3%. Further, the growth in test [13] is -13.4% (active); in [14], 12.4%; in test [15], -54.6% (active); in test [16], 4.75% (active); in test [17] it was 2.78% (active); in [18] it was 1.8% (active).

Take `COc1cccc(-c2nc3sccn3c2-c2ccnc(NCCCNS(=O)(=O)c3ccccc3)n2)c1`: the growth in [1] was 29.7%; in test [2] it was 29.4%; in test [3] it was 92.6%; in test [4] it was 95.5%; in test [5] it was 71%; in test [6] it was 61.6%. For the same compound, the growth in test [7] was 9.71% (active); in [8], 14.2%; in [9], 28.9%; in test [10] it was 43.4%; in test [11], 58.1%; in test [12], 55%. In addition, the growth in [13] is 29.5%; in test [14], 82%; in test [15], 40.2%; in [16], 52.5%; in test [17], 30%; in test [18] it was 29.4%.

In the case of `CCN(C(=O)c1cc2ccccc2[nH]1)[C@H]1CCC[C@@H](NCc2ccc(OC)cc2)C1`, the growth was 81% in test [1]; 76.2% in [2]; 80.6% in [3]; 91.3% in test [4]; 101% in test [5]; 88.5% in test [6]. Further, the growth was 91.2% in [7]; 95.6% in test [8]; 89% in [9]; 98.3% in test [10]; 100% in [11]; 92.2% in test [12]. Also, the growth is 66% in test [13]; 81% in [14]; 94.7% in test [15]; 96% in [16]; 102% in test [17]; 70.2% in test [18].

For `Cc1nc(Nc2cccnc2)sc1C(=O)/C=C/c1ccc(Cl)cc1`, the growth in [1] was 15%; in [2] it was 6.4% (active); in test [3], -1.63% (active); in [4] it was 14.2%; in [5] it was 3.86% (active); in test [6], 29.4%. The growth in test [7] is 73.1%; in [8] it was 36.1%; in [9], 0.346% (active); in [10], 77.8%; in test [11] it was 82.6%; in test [12], 7.95% (active). Moreover, the growth was 25.3% in test [13]; 8.61% (active) in test [14]; 40.1% in [15]; 47.1% in [16]; 1.72% (active) in [17]; 53% in [18].
